Structures can show the parent of a compound that is named as a salt.
How the values were obtained:
Details in all cases: compound concentration in added solution (µM; 5 µl added to 20 µl cells): 10; 18 h
A431 [1] = assay: LBPA endosome anti-LBPA integrated intensity (sum per cell), Z-score; higher = more LBPA staining
Outline: (§1)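 Each value is a Z-score normalised in AcuityXpress from per-cell integrated LBPA or filipin intensity, taken over the whole cell or within LBPA endosomes. Duplicate 384-well imaging plates held 5 µl of 10 µM compound solution, onto which 3,500 HeLa MZ or A431 cells in 20 µl were seeded per well. After 18 h the cells were fixed in 4% PFA, stained with 6C4 anti-LBPA antibody, filipin, propidium iodide and CellTracker green, imaged four times per well at 20× and segmented in MetaXpress.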

HeLa MZ [2] = assay: as above
Outline: as §1

A431 [3] = assay: whole-cell filipin (free cholesterol) integrated intensity, Z-score; higher = more cholesterol staining
Outline: as §1

HeLa MZ [4] = assay: as above
Outline: as §1

A431 [5] = assay: filipin (cholesterol) integrated intensity within LBPA endosomes, Z-score; higher = more cholesterol in LBPA endosomes
Outline: as §1

HeLa MZ [6] = assay: as above
Outline: as §1

| SMILES | LBPA endosome anti-LBPA integrated intensity (z-score) (A431 [1]) | LBPA endosome anti-LBPA integrated intensity (z-score) (HeLa MZ [2]) | whole-cell filipin (z-score) (A431 [3]) | whole-cell filipin (z-score) (HeLa MZ [4]) | filipin (z-score) (A431 [5]) | filipin (z-score) (HeLa MZ [6]) |
| --- | --- | --- | --- | --- | --- | --- |
| NC[C@H]1O[C@H](O[C@H]2[C@H](O[C@@H]3O[C@H](CO)[C@@H](O)[C@H]3O)[C@@H](O)[C@H](N)C[C@@H]2N)[C@H](N)[C@@H](O)[C@@H]1O [Ribostamycin sulfate salt] | -0.548 | 1.92 | -0.165 | 2.24 | -0.516 | -0.59 |
| CCOc1ccc2c(c1)C(C)=CC(C)(C)N2 [Ethoxyquin] | -0.421 | 0.201 | -0.319 | -0.546 | -0.467 | -0.418 |
| CCN1CCC[C@H]1CNC(=O)c1c(OC)ccc(Br)c1OC [Remoxipride Hydrochloride] | -0.395 | 0.278 | -0.41 | -0.384 | -0.372 | -0.266 |
| O=c1[nH]c(=O)n([C@H]2C[C@H](O)[C@@H](CO)O2)cc1I [Idoxuridine] | -0.506 | 0.506 | -0.368 | 0.357 | -0.479 | -0.063 |
| CCC(C)n1ncn(-c2ccc(N3CCN(c4ccc(OCC5COC(Cn6cncn6)(c6ccc(Cl)cc6Cl)O5)cc4)CC3)cc2)c1=O (configuration not stated) [Itraconazole] | 1.31 | 0.474 | 2.3 | 2.36 | 2.02 | 1.87 |
| CC(C)COCC(CN(Cc1ccccc1)c1ccccc1)N1CCCC1 (configuration not stated) [Bepridil hydrochloride] | 1.46 | 1.74 | -0.0149 | -0.717 | 2.11 | 0.331 |
| CC(C)NCC(O)COc1ccc(CCOCC2CC2)cc1 (configuration not stated) [Betaxolol hydrochloride] | 2.57 | 2.19 | 0.139 | -0.283 | 0.614 | 0.292 |
| CC(=O)OCC(CCn1cnc2cnc(N)nc21)COC(C)=O [Famciclovir] | -0.437 | -0.227 | -0.465 | -0.311 | -0.431 | -0.386 |
| Clc1ccc(COC(Cn2ccnc2)c2ccc(Cl)cc2Cl)c(Cl)c1 (configuration not stated) [Miconazole] | 0.0492 | 1.55 | 0.107 | 0.176 | -0.0467 | 0.514 |
| O=C(O)CCC(=O)Nc1ccc(S(=O)(=O)Nc2nccs2)cc1 [Succinylsulfathiazole] | -0.428 | -0.709 | -0.288 | -0.818 | -0.463 | -0.508 |
| COc1ccc(C(=O)NCc2ccc(OCCN(C)C)cc2)cc1OC [Itopride] | -0.646 | -0.657 | -0.844 | -0.665 | -0.581 | -0.36 |
| CC1CNc2c(cccc2S(=O)(=O)N[C@@H](CCCNC(=N)N)C(=O)N2CC[C@@H](C)C[C@@H]2C(=O)O)C1 (some centres not stated) [Argatroban] | -0.429 | -0.462 | -0.724 | 0.346 | -0.455 | -0.335 |
| OCCN1CCN(CCCN2c3ccccc3Sc3ccc(Cl)cc32)CC1 [Perphenazine] | 3.24 | 0.966 | -0.472 | -0.434 | 2.14 | 2.73 |
| O=C(O)c1cccnc1 [Niacin] | -0.578 | -1.61 | -0.557 | -0.648 | -0.464 | -0.617 |
| CC1(C)NC(=O)N(c2ccc([N+](=O)[O-])c(C(F)(F)F)c2)C1=O [Nilutamide] | -0.466 | -0.349 | -0.373 | -0.711 | -0.474 | -0.472 |
| CCCCOc1ccc(OCCCN2CCOCC2)cc1 [Pramoxine hydrochloride] | -0.284 | 1.34 | 0.443 | 2.25 | -0.151 | 0.197 |
| CC(C)(C)NCC(O)c1ccc(O)c(CO)c1 (configuration not stated) [Salbutamol] | -0.288 | -0.311 | 0.022 | -0.307 | -0.535 | -0.499 |
| OCCN1CCN(CCCN2c3ccccc3Sc3ccc(C(F)(F)F)cc32)CC1 [Fluphenazine dihydrochloride] | 2.14 | 0.746 | -0.522 | 0.27 | 2.23 | 3.52 |
| CC(=O)N[C@@H](CS)C(=O)O [Acetylcysteine] | -0.477 | -0.307 | -0.0556 | -0.751 | -0.4 | -0.456 |
| O=C(N/N=C/c1ccc([N+](=O)[O-])o1)c1ccc(O)cc1 [Nifuroxazide] | -0.723 | -1.67 | -0.848 | -0.476 | -0.646 | -0.646 |
| N[C@H]1CONC1=O [(S)-(-)-Cycloserine] | -0.455 | -0.138 | -0.147 | -0.221 | -0.457 | -0.283 |
| Nc1ccc(C(=O)NCC(=O)O)cc1 [Aminohippuric acid] | -0.53 | -0.169 | -0.32 | -0.186 | -0.48 | -0.359 |
